# Gal4-VP16 FLuc = inhibits Gal4-VP16 luciferase reporter, ROR gamma counter-screen. Potency, µM (doses to about 53.6 µM), without a hit: at the highest dose activity, negative = inhibition, hits mostly inhibitors. Drosophila S2 Gal4-VP16 UAS-luciferase, luminescence, 20 h. actives 3.5% (n = 310,000);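 further: Gal4-VP16 expression switched on by copper sulfate through the metallothionein promoter; potency means the concentration at half of the fitted maximal effect; on the % scale 0 is the no-effect control and ±100 the full control effect; nearly all actives have a fitted effect of over 50% in size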
# CtBP-E1A inh = blocks the CtBP interaction with E1A | AID 651724 | AlphaScreen GST-E1A/His-CtBP binding, 1536-well; active compounds read low | activity change, % (concentration not given with the values) | actives 0.49% (n = 340,000); in the data active means activity change below about -65%; inconclusive means mostly about -30% to -63%; further: on the % scale 0 is the no-effect control and ±100 the full control effect
#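 In 5 uL wells, 23 nL compound meets equimolar GST-E1A and His-CtBP (5X stock 125 nM each) for 2 h, 37 °C. Beads (5X, 50 ug/mL) then 1 h, 37 °C, dark.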
# RORgamma inh = inhibitors of mouse ROR gamma transcriptional activity | P51450 | Drosophila S2 Gal4-RORgamma UAS-luciferase reporter, 20 h | Potency, µM (doses to about 53.6 µM), inactives show at the top dose activity change, negative = inhibition, hits mostly inhibitors | actives 5.4% (n = 310,000) | AID 2551; further: potency means the concentration at half of the fitted maximal effect; on the % scale 0 is the no-effect control and ±100 the full control effect; nearly all actives have a fitted effect of over 60% in size
#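 A Gal4/UAS one-hybrid system in insect cells: metallothionein-promoter Gal4–ROR gamma fusion plus Photinus luciferase reporter. Copper sulfate 700 uM final, 20 hr ambient incubation, luminescent detection after 10 min with reagent.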
# p53 reactivator = restores transcriptional activity of mutant p53; actives 0.063% (n = 320,000); H1299 p53-A138V BP100-luciferase reporter, luminescence, 24 h; Potency, µM (series often up to 92.2 µM), for the others: at the top dose activity change, positive = activation, hits mostly activators; further: potency means the concentration at half of the fitted maximal effect; % of control where 0% means no effect; nearly all actives have a fitted effect of over 45% in size
#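 p53-null H1299 cells stably carrying temperature-sensitive p53-A138V and a BP100-luciferase reporter were pinned with compounds (4-point, 1:5 series) and held 24 hrs at 37 deg C. Luminescence was read 10 min after detection reagent.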
# Six1-Eya2 blk = inhibitors of human Six1/Eya2 interaction; activity change, % (test concentration not listed); Q15475+O00167; actives 0.56% (n = 360,000); AlphaScreen GST-Six1/His-Eya2 binding, biochemical; active compounds read low; in the data active means activity change below about -65%; inconclusive means mostly about -30% to -63%; further: on the % scale 0 is the no-effect control and ±100 the full control effect
# Target sequence (O00167 whole entry, looked up): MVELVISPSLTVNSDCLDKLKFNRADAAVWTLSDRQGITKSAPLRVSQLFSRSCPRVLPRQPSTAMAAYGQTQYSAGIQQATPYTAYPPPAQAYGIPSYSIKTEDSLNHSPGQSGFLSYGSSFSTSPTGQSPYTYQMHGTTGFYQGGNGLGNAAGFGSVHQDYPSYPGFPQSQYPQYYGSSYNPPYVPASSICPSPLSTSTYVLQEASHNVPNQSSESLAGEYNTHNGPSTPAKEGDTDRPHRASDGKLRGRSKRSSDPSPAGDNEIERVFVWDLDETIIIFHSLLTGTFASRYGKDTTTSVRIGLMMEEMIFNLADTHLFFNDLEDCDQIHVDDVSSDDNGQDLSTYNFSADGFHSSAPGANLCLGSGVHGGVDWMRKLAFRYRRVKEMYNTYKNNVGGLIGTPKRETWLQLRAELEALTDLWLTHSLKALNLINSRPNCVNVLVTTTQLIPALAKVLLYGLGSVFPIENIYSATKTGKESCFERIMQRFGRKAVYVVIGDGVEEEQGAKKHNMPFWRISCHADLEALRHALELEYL
# Target sequence (Q15475 whole entry, looked up): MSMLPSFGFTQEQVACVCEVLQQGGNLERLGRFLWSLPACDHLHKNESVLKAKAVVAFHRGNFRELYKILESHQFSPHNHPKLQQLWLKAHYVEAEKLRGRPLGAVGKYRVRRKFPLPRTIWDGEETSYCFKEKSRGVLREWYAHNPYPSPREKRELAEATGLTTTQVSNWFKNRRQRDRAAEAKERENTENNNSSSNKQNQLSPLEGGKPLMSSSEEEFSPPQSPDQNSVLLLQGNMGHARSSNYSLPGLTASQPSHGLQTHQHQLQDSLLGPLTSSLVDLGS
#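 Homogeneous AlphaScreen proximity assay pairing GST-Six1 with His-tagged Eya2 (added as 5X mix: 250 nM and 500 nM) in 50 mM Tris pH 8.0, 300 mM NaCl, 1 mM TCEP. Glutathione donor and nickel acceptor beads; 1 h, 37 °C, dark.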
# An asterisk follows results filed as active; ? = inconclusive; . = no result shown; [ ] = another dose, or the depositor's remark. Shown are actives, neighbours in structure and some others; about 5.4% of the full set was active somewhere. Unless noted, the call rests on the fitted dose curve; in most records, active means well fitted curve in the direction sought with a large enough effect; inconclusive means small, poorly fitted or top-dose-only effect, or another doubt; inactive means no such curve, though single readings can be large; an effect the other way counts as inactive or inconclusive.
SMILES,Gal4-VP16 FLuc,CtBP-E1A inh,RORgamma inh,p53 reactivator,Six1-Eya2 blk
Cc1ccc(C)c(OCC(=O)Nc2ccc(S(=O)(=O)Nc3onc(C)c3C)cc2)c1,1%,4,12%,-2%,-4
Cc1ccc2oc(=O)c3c4cc(O)c(O)cc4oc3c2c1,-15%,.,?,.,.
COc1ccc(-c2nnc3n2N=C(c2c(OC)cccc2OC)CS3)c(OC)c1,7%,.,-1%,.,.
Cc1nn(-c2ccccc2)c(N2CCCC2)c1/C=N/NC(=S)Nc1ccccc1F,0.35µM*,2,0.35µM*,?,2
COC(=O)[C@@H]1CC[C@H](C)[C@@H](c2ccc(C)cc2)N1C(=O)c1ccc(/C=N\O[C@@H](C)CN2CCCc3nc(C)c(C)cc32)cc1,7%[10 µM],.,-1%[10 µM],.,.
Cn1cccc1/C=N/n1c(-c2ccco2)n[nH]c1=S,-4%,10,11µM*,-6%,2
COc1cccc(-c2nnc(Nc3nc4c(F)cccc4s3)o2)c1,3.5µM*,4,?,?,4
CCN(Cc1ccccc1)c1ccc(N=Nc2nn(C)c(C)c2[N+](=O)[O-])cc1,?,-68*,?,13%,-70*
Cc1ccc(C)c(-c2nnc(NC(=O)c3ccco3)o2)c1,.,-5,.,0%,-18
COC(=O)c1ccc(C(=O)OC)c(NC(=S)N2CC(C)CC(C)C2)c1 (configuration not stated),14%,4,11µM*,-1%,11
CC(C)SCc1cc(N2CCCC2)nc(-c2ccccc2)n1,-5%,-1,13µM*,-1%,12
C=CCSc1nnc(-c2cc3c(-c4ccccc4)nn(C)c3s2)n1C,-16%,-76*,2%,5%,-75*
COc1cc2c(cc1OC)C1=NC(=O)CN1C(SCc1ccccc1)=N2,-5%,?,-7%,-14%,?
CCC(Sc1nnc(-c2ccc(C)c(Cl)c2)n1CC)C(=O)Nc1nccs1 (configuration not stated),?,-13,13µM*,-3%,-13
O=C(Nc1ccc(OC(F)(F)F)cc1)Nc1cccc([N+](=O)[O-])c1,6.3µM*,0,?,35µM*,-2
c1ccc(N/N=C2\CCCc3ccccc32)nc1,?,-3,13µM*,3%,-9
Cc1ccc(-c2nnc(Nc3ccccc3)o2)cc1,14µM*,12,5µM*,-4%,1
O=C(CSc1nnc(COc2ccc(Cl)cc2)o1)N1CCOCC1,6%,3,12%,-1%,4
CC(C)c1nnc(NC(=O)CCS(=O)(=O)Cc2ccccc2)s1,-7%,0,-24%,1%,-1
Oc1cccc(C=NNc2ccccn2)c1,.,3,.,.,-8
O=C1/C(=C/c2ccc(F)cc2)SC(=S)N1CC(=O)N1CCCCC1c1cccnc1 (configuration not stated),4%,.,2%,-25%,15
CCCC(=O)OCCNc1cc(Sc2nccn2C)c2nonc2c1[N+](=O)[O-],5µM*,-1,5.6µM*,-22%,?
CCOc1ccc(N(CC(=O)NC2CC3CCC2C3)S(=O)(=O)c2ccc(C)cc2)cc1 (configuration not stated),-4%,-8,0%,19%,-17
COc1ccc(NC(=O)CN(C)C(=O)C2=COCCO2)cc1,.,0,.,-5%,2
O=C(/C=C/c1ccc([N+](=O)[O-])s1)N1CCN(c2ccccc2)CC1,-1%,.,-17%,11%,0
CC(=O)n1cc(N(C(=O)CCl)c2ccccc2)c2ccccc21,?,7,?,-17%,-4

# Assay outcomes from PubChem BioAssay.
